# From PubChem
# Most compounds without a hit are left out; they make up all but 10% or so of the library.
# KB-V1 cytotox: qHTS assay for MDR1-selective chemotherapeutics: Primary screen using the drug-selected MDR subline cells KB-V1; KB-V1 MDR cells viability, CellTiter-Glo, 72 h; Potency, µM (top dose mostly 46.1 µM), most hits filed as cytotoxic; actives 3.4% (n = 400,000); AID 1347076, 2019; note: % is set by controls: 0 for no effect and ±100 for the full control effect; nearly all actives have a fitted effect of over 60% in size
#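 Potencies derive from concentration-effect curves fitted to normalized luminescence (CellTiter-Glo) of KB-V1 cells treated for 72 h at 37 degrees C in phenol-red-free DMEM containing 10% FBS.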
# RORgamma inh: qHTS for inhibitors of ROR gamma transcriptional activity; AID 2551, 2010; actives 5.4% (n = 310,000); Drosophila S2 Gal4-RORgamma UAS-luciferase reporter, 20 h; Potency, µM (doses to about 53.6 µM), for the others: at the top dose activity change, negative = inhibition, hits mostly inhibitors; Nuclear receptor ROR-gamma (Mus musculus), P51450; note: % is set by controls: 0 for no effect and ±100 for the full control effect; nearly all actives have a fitted effect of over 60% in size
# Target sequence (P51450 whole entry, looked up, the tested form may be a part): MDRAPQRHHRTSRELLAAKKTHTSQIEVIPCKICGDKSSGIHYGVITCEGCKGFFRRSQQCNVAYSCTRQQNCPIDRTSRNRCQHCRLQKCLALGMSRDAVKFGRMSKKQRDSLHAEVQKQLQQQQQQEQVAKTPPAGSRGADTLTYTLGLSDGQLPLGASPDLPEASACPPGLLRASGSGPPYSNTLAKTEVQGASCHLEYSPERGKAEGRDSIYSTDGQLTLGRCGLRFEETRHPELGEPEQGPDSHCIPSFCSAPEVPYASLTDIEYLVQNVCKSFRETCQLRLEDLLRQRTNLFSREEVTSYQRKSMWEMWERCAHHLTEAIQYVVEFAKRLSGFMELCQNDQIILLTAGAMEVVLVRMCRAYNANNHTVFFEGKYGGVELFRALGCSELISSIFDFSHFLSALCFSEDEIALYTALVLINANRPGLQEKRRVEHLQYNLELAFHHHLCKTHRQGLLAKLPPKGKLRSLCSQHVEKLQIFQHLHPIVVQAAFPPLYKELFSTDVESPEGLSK
#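 Luminescence from a UAS-regulated Photinus luciferase reporter in stably transfected Drosophila Schneider cells is measured; decreased signal marks ROR gamma inhibition. Fusion expression is induced by 700 uM copper sulfate for 20 hr.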
# KB-3-1 cytotox: qHTS assay for MDR1-selective chemotherapeutics: Primary screen using the parental adenocarcinoma cell KB-3-1 | KB-3-1 viability, CellTiter-Glo ATP luminescence, 72 h | AID 1347075, 2019 | actives 1.4% (n = 400,000) | Potency, µM (highest dose often 46.1 µM), most hits filed as cytotoxic; note: % is set by controls: 0 for no effect and ±100 for the full control effect; nearly all actives have a fitted effect of over 60% in size
#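 Luminescent ATP read-out (CellTiter-Glo) measures survival of drug-naive KB-3-1 cells after 72 h compound exposure at 37 °C. Titration series was screened from lowest to highest concentration, with DMSO vehicle plates as background controls.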
# VP16 counter: VP16 counterscreen qHTS for inhibitors of ROR gamma transcriptional activity | Potency, µM (top dose mostly 53.6 µM), without a hit: top-dose activity, negative = inhibition, usual class: inhibitors | actives 3.5% (n = 310,000) | Drosophila S2 Gal4-VP16 UAS-luciferase, luminescence, 20 h | AID 2546, 2010;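 note: Gal4-VP16 expression switched on by copper sulfate through the metallothionein promoter; % is set by controls: 0 for no effect and ±100 for the full control effect; nearly all actives have a fitted effect of over 50% in size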
# SW480 rerep: A quantitative high throughput screen for small molecules that induce DNA re-replication in SW480 colon adenocarcinoma cells. actives 1.8% (n = 340,000). SW480 DNA re-replication, Hoechst DNA content imaging, 48 h. Potency, µM (doses to about 46.1 µM), inactives show top-dose re-replication activation, hits mostly activators. AID 624297, 2012; note: % of control where 0% means no effect; nearly all actives have a fitted effect of over 55% in size
#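 First, 250 cells per well were seeded. Next, compound or vehicle (23 nL) was pinned in, plates sat 48 hr at 37 C. Finally Hoechst was added for 40 min before fluorescence scanning.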
# MCF10A rereplic: A quantitative high throughput screen for small molecules that induce DNA re-replication in MCF 10a normal breast cells. MCF 10A DNA re-replication, Hoechst nuclear intensity, 48 h. Potency, µM (top dose mostly 46.1 µM), inactives show at the highest dose activity, positive = re-replication, hits mostly activators. actives 2.9% (n = 350,000). AID 624296, 2012; note: % of control where 0% means no effect; nearly all actives have a fitted effect of over 50% in size
# Starred values were filed as active, the others as inactive; i = inactive; ? = inconclusive; . = not tested or not shown; ! = not confirmed by another sample; [ ] = another dose, or the depositor's remark. Calls come from the whole dose curve; as a rule, active = well fitted curve in the direction sought with a large enough effect; inconclusive = small, poorly fitted or top-dose-only effect, or another doubt; inactive = no such curve, though single readings can be large; an effect the other way counts as inactive or inconclusive. Potency is the fitted concentration of half-maximal effect.
SMILES,KB-V1 cytotox,RORgamma inh,KB-3-1 cytotox,VP16 counter,SW480 rerep,MCF10A rereplic
CCCCC(=O)Oc1ccc2oc(-c3ccc(OC)cc3)cc(=O)c2c1,6.51µM*,.,i,.,.,.
OC(CNC1CCCCC1)COCCOc1ccc(Br)cc1 (configuration not stated),23.1µM*,-6.0%,i,-14.3%,?,16.4µM*
CCCCn1c(Nc2ccc(OC)cc2)nc2ccccc21,i,10µM*,i,?,2.1%,0.2%
COc1cc(/C=C(\C#N)C(=O)NC2CCCCC2)ccc1OCc1ccc(C(=O)O)cc1,i,12.6µM*,i,?,4.4%,22.0%
O=C(N/N=C/c1cccc2ccccc12)c1cccnc1,i,-4.0%,i,20.4%,-11.2%,0.7%
O=C(N/N=C/c1c(O)n(Cc2ccccc2)c(=O)c2ccccc12)c1cccnc1,?,11.2µM*,18.4µM*,-1.1%,22.6%,?
COc1ccc(C(=O)/C=C/c2ccccc2)c(OC)c1,i,?,?,-11.8%,28.4%,?
COc1ccc(C(=O)Nc2ccc3[nH]ccc3c2)cc1,16.4µM*,.,16.4µM*,.,?,?
Cc1cc(C(=O)N2CCN(c3ncccn3)CC2)sc1-c1ccccc1,20.6µM*,.,i,.,7.1%,7.0%
CCNC(=S)N/N=C/c1cccc(/C=N/NC(=S)NCC)c1,i,?,i,-22.1%,-5.5%,18.0%
Cc1ccc2oc3c(c(=O)c2c1)C(c1ccc(F)cc1)N(Cc1ccc2c(c1)OCO2)C3=O (configuration not stated),i,.,i,.,.,.
CCOC(=O)c1c(NC(=O)Nc2ccc(Cl)cc2)sc(C)c1C,i,-41.7%,i,?,11.1%,?
CN(C)/C=C/c1onc(-c2ccccc2Cl)c1C#N,i,?,i,-0.8%,1.5%,18.4µM*
CCC/C=N/NC(=O)c1cc(-c2ccccc2)nc2ccccc12,i,?,i,?,-4.1%,-1.6%
CC(C)c1cc(C(=O)N2CCN(C(c3ccccc3)c3ccccc3)CC2)no1,i,-3.1%,i,2.1%,5.9%,6.3%
CCc1ccc(/C=N/NC(=O)c2cc(-c3cccc([N+](=O)[O-])c3)n[nH]2)cc1,?,-9.1%,?,0.9%,23.1µM*,5.17µM*
CCOC(=O)c1ccc(N2CCN(c3cc(C)ccc3C)CC2)c(N)c1,i,1.0%,i,17.4%,?,18.4µM*
COc1ccc(-n2nnnc2C2(C)CCC(=O)N2Cc2ccccc2)cc1 (configuration not stated),i,.,i,.,.,.
Cn1c(N2CCN(S(=O)(=O)c3ccc(Cl)cc3)CC2)nc2ccccc21,16.4µM*,36.9%,i,-12.2%,-11.5%,-1.6%
Cc1ccc2nc(Cl)c3cc(C(=O)N(C)C4CCCCC4)sc3c2c1,i,.,i,.,.,.
CCOC(=O)C1CCN(C(=O)Cn2cccc2C(=O)c2ccccc2)CC1,20.6µM*,1.6%,i,6.9%,-3.9%,15.5%
O=C(Nc1nccs1)c1ccc(COc2ccccc2Br)o1,14.6µM*,?,?,-78.8%,0.7%,-5.5%
O=C(Nc1cccc([N+](=O)[O-])c1)c1[nH]ncc1Cl,23.1µM*,52.6%,i,-1.1%,19.8%,3.4%
CC(=O)Nc1sc2c(c1-c1nc3ccccc3s1)CCN(C(C)C)C2,?,8.91µM*,7.31µM*,11.2µM*,20.6µM*,?
CC1=C(Sc2nc3ccccc3[nH]2)C(=O)NC(C)(C)C1,i,13.4%,i,6.6%,-0.2%,-4.1%
SMILES,KB-V1 cytotox,RORgamma inh,KB-3-1 cytotox,VP16 counter,SW480 rerep,MCF10A rereplic
Cn1cccc1C(=O)N1CCC2(CC1)CN(C(c1ccccc1)c1ccccc1)C2,.,32.2%,.,11.9%,.,.
CC(C)N(c1ccccc1)c1ccc(NC(=O)C2CCCO2)cc1 (configuration not stated),20.6µM*,8.9%,i,-1.1%,-3.4%,3.3%
O=C(Nc1ccc2ccccc2c1)Nc1nnc(-c2ccc(Cl)cc2Cl)s1,i,.,i,.,.,.
O=C(Nc1ccc(-c2ccccc2)cc1)c1ccccc1,i,-0.5%,20.6µM*,2.1%,-0.9%,?
Cc1ccc(O)c(-c2cc(-c3ccccc3C)[nH]n2)c1,?,11.2µM*,?,11.2µM*,?,?
Oc1oc(-c2cccc3ccccc23)nc1/C=N/c1nccs1,i,8.91µM*,?,12.6µM*,1.3%,16.5%
Cc1ccc(-c2cc(C(=O)NCc3ccccn3)c3ccccc3n2)cc1C,14.6µM*,?,?,-28.6%,?,5.8µM*
O=C1c2ccccc2N[C@@H]2C=CC[C@@H]2N1O,i,.,i,.,25.9µM*,-3.5%
Cc1[nH]n(-c2nc(-c3cccc([N+](=O)[O-])c3)cs2)c(=O)c1C,16.4µM*,?,i,?,-2.7%,14.1%
O=C(C1CC(=O)N(c2ccc3c(c2)OCCO3)C1)N1CCCC(C(F)(F)F)C1 (configuration not stated),i,.,i,.,-3.7%,2.2%
CCCCNC(=O)C(NC(=O)c1cccnc1)C(=O)c1ccccc1 (configuration not stated),i,.,i,.,.,.
COc1cccc([C@@H]2Oc3ccc(Br)cc3C[C@H]2OC(=O)Nc2ccc(C)c(Br)c2)c1,.,-1.8%,.,-23.0%,.,.
Cc1c(-c2n[nH]c(=S)n2-c2ccc(C(F)(F)F)cc2)nnn1-c1ccccc1,23.1µM*,5.62µM*,i,?,0.6%,13.4%
O=C(c1ccco1)N1CCN(C(=O)c2oc(=O)c3ccccc3c2-c2ccccc2)CC1,i,-13.5%,i,14.5%,-1.9%,0.1%
CC(C)CN1C(=O)/C(=C/c2ccco2)NC1=S,i,?,i,?,-696.0%,2.6%
CCOc1cc(CNCCN2CCOCC2)ccc1OCc1ccccc1Cl,i,10.7%,i,?,20.6µM*,14.0%
CC(=O)N1CCN(c2ccc(NCc3ccc(-c4ccc(Br)cc4)o3)cc2)CC1,i,.,9.2µM*,.,13µM*,23.1µM*
Cc1cc(C(=O)N/N=C/c2ccccn2)n[nH]1,i,-23.2%,i,6.7%,-0.4%,-4.1%
